Source: PubChem
Rows were chosen to be rich in hits. Some 27% of all compounds tested hit in one or more screens of this group.
sEH activator – soluble epoxide hydrolase activators, primary screen, biochemical, human sEH; Bifunctional epoxide hydrolase 2 (Homo sapiens), P34913; purified human sEH enzymatic activity, activator screen; activation, % at 2 µM; 91,000 compounds, 0.04% hits; AID 717, 2007; in the data active = activation above about 37%
sEH inhibitor – soluble epoxide hydrolase inhibitors, primary screen, biochemical, human sEH; Bifunctional epoxide hydrolase 2 (Homo sapiens), P34913; recombinant human sEH enzymatic activity assay; inhibition, % at 2 µM; 91,000 compounds, 0.34% hits; AID 707, 2007; in the data active = inhibition above about 80%
CYP2C9 inh – blockers of cytochrome P450 2C9 activity – biochemical, luminescence, ADME assay, primary screen | CYP2C9 Supersomes, luciferin-H conversion | inhibition, % at 5 µM | 96,000 compounds, 20% hits;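 active = blocking of liver enzyme CYP2C9 beyond about 50% at 5 µM, limit read from the data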
Target sequence (P11712 whole entry, looked up): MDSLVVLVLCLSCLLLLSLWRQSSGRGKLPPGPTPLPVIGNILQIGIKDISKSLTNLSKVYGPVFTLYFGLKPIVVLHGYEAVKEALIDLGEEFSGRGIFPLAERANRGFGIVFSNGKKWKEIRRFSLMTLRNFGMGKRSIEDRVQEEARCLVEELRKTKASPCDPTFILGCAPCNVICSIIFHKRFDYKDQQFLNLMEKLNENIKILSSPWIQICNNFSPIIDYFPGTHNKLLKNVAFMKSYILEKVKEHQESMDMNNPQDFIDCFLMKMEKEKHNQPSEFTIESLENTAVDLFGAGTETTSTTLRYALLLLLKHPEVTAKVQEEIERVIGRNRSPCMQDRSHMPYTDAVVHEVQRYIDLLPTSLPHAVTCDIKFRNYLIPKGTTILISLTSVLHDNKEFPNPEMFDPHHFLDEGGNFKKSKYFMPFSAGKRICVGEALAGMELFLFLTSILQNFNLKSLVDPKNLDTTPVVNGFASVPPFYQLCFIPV
CYP2C19 act – human CYP2C19 activators, primary screen, biochemical, luminescence; recombinant CYP2C19, luciferin-H EGE luminescence; active compounds read high; 0 = fully inhibited enzyme, 1 = untreated enzyme; activation factor at 5 µM; 96,000 tested, under 10 active;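 active = activation factor of at least 2 at 5 µM in the primary screen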;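 note: 0 = wells with 2.5 mM tranylcypromine and 1 = vehicle-only wells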
CYP2C9 act – human CYP2C9 activators, primary screen, biochemical, luminescence; 96,000 compounds, 1.4% hits; AID 1024, 2008; activation factor at 5 µM; Cytochrome P450 2C9 (Homo sapiens), P11712; recombinant CYP2C9, luciferin-H conversion; active compounds read high; factor 1 = untreated enzyme, 0 = blocked;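 active = activation factor of 2 or more for CYP2C9 at a 5 µM dose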;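 note: 0 = sulfaphenazole-blocked wells and 1 = vehicle-only wells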
CYP2C19 inh – blockers of cytochrome P450 2C19 activity – biochemical, luminescence, ADME assay, primary screen | 96,000 compounds, 21% hits | inhibition, % at 5 µM | CYP2C19 Supersomes, luciferin-H EGE luminescence, 30 min | P33261;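 active = CYP2C19 inhibition above a set limit at 5 µM in the primary screen, cut at about 50% in these data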;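 note: plate controls were negative control wells for no effect and 2.5 mM tranylcypromine positive control for full effect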
* hit, by the source's call; . = no result shown.

SMILES	sEH activator	sEH inhibitor	CYP2C9 inh	CYP2C19 act	CYP2C9 act	CYP2C19 inh
CCC(Sc1nc(-c2ccccc2)cc(=O)[nH]1)C(=O)O (centres undefined)	8	-10	-17	1	1.2	2
CSc1ncccc1C(=O)OCC(=O)Nc1cc(C(F)(F)F)ccc1N1CCOCC1	1	0	51*	0.6	0.5	38
Cc1cc(NC(=O)CSc2ccc(-c3ccccc3)nn2)no1	-5	4	35	0.6	0.7	44
O=S(=O)(c1cccc(-c2nc3ccccc3s2)c1)N1CCCC1	-3	1	79*	0.7	0.2	34
CCOC(=O)Cn1c(=O)c(-c2ccccc2NC)nc2ccccc21	-6	7	-16	0.9	1.2	10
COc1ccc(Nc2oc(-c3cccs3)nc2C#N)cc1	-7	6	17	0.7	0.8	28
COc1ccc(C(=O)CSc2nnc(Cn3cnc4ccccc43)o2)cc1	2	-2	-10	0.7	1.1	30
N#Cc1c(-n2cccc2/C=N/O)sc2c1CCCC2	6	-4	-176	0.6	2.8*	40
CCCCn1c(N)c(N(CCC(C)C)C(=O)CSc2nnc(C)s2)c(=O)[nH]c1=O	4	-5	4	0.8	1	16
COc1ccc(-c2nnc(SCc3cccc(C)c3)n2N)cc1	-3	3	-14	0.5	1.1	52*
COc1ccc(-c2cc3ccccc3n2CC(O)Cn2nc(C)cc2C)cc1 (centres undefined)	.	.	100*	0	0	99*
COc1ccc(C)cc1NC(=O)CSc1nnc(COc2ccc(Cl)cc2)n1Cc1ccco1	-5	5	7	0.8	0.9	17
CC(C)(C)NC(=O)c1ccncc1	26	-26	-8	1.2	1.1	-17
Cc1cccc(N2CCN(C(=O)c3ccc4nc(-c5ccco5)c(-c5ccco5)nc4c3)CC2C)c1 (centres undefined)	-9	12	52*	0.5	0.5	49
CN(C)CC(C)(C)CNS(=O)(=O)CC12CCC(CC1=O)C2(C)C (centres undefined)	-6	8	5	1	1	-2
O=C(Nc1ccc(F)c(F)c1)NC1CCCCC1	-90	90*	46	0.9	0.5	14
O=C(C1=C(O)C(=O)N(Cc2ccco2)C1c1cccnc1)c1cc2ccccc2o1 (centres undefined)	-3	2	25	1	0.8	-5
CCCc1ccc(-c2cc(C(=O)NCCc3ccc(S(N)(=O)=O)cc3)c3ccccc3n2)cc1	8	-5	98*	0.6	0	45
CCC(C)Oc1nc2ccccc2nc1NS(=O)(=O)c1ccccc1 (centres undefined)	-17	15	1	1.1	1	-14
CC(=O)CC(C)(C)n1nnc(-c2ccccc2)n1	15	-13	12	0.4	0.9	62*
CC(=O)Nc1ccc(S(=O)(=O)N(C)c2ccc(O)cc2)cc1	5	-5	13	0.9	0.9	12
Cc1cc2nc(C(F)(F)F)[nH]c(=O)n2n1	.	.	-10	1	1.1	-4
Cc1ccc(-c2nnc3n2CCCCC3)cc1	-3	1	-11	1.1	1.1	-10
Cc1ccc(OCCCn2ccnc2)cc1C	17	-14	96*	0	0	100*
CC12C(=O)N(c3nccs3)C(=O)C1C1C=CC2C1 (centres undefined)	4	-3	3	0.4	1	65*
SMILES	sEH activator	sEH inhibitor	CYP2C9 inh	CYP2C19 act	CYP2C9 act	CYP2C19 inh
O=C(CN1C(=O)CSC1=O)N1CCc2ccccc2C1	-4	6	2	1.1	1	-11
Cc1ccc(NC(=O)c2c(Cl)n(C)c3ccccc23)cc1	-10	8	-112	0.7	2.1*	26
CCc1nc(C)cn1S(=O)(=O)c1cc(Br)ccc1OC	-2	5	-12	0	1.1	96*
CN(c1ccccc1)S(=O)(=O)c1ccc(NC(=S)Nc2ccccc2)cc1	6	-1	60*	0.8	0.4	17
O=C(CSc1cn(CCNC(=O)c2ccccc2)c2ccccc12)NCc1ccco1	.	.	97*	0	0	99*
Cc1ccc(S(=O)(=O)N2CCOCC2)cc1C(=O)OCC(=O)N1c2ccccc2NC(=O)C1(C)C	2	0	20	1.2	0.8	-17
O=C(NC1CCCCC1)C(c1ccc2ncccc2c1)N(Cc1ccccc1)C(=O)c1ccc2c(c1)OCCO2 (centres undefined)	-3	6	67*	0.2	0.3	80*
O=C1c2ccccc2C(=O)N1CSc1ncccn1	.	.	-65	0.4	1.7	61*
COc1cccc2[nH]c3c(N4CCN(Cc5ccc6c(c5)OCO6)CC4)ncnc3c12	-3	1	85*	0.1	0.2	94*
COC(=O)c1cc(Br)c(=O)n(-c2cccc(F)c2)c1	6	-2	0	0.5	1	52*
CCC1(C)Cc2c(sc3nc(SC)n(Cc4ccccc4)c(=O)c23)CO1 (centres undefined)	-9	12	90*	0.7	0.1	35
Cc1cccc(-n2c(Cc3cc(=O)[nH]c(=O)[nH]3)nnc2SCC(=O)NCC2CCCO2)c1 (centres undefined)	14	-13	-6	1.1	1.1	-7
COc1cc2[nH]c3c(N4CCN(c5ccc(Cl)cc5)CC4)ncnc3c2cc1OC	.	.	6	1	0.9	4
CCOC(=O)N1CCN(C(=O)c2oc3ccc(S(=O)(=O)N4CC(C)CC(C)C4)cc3c2C)CC1 (centres undefined)	-4	5	51*	0.4	0.5	61*
c1ccc(SCCOCCn2cncn2)cc1	10	-6	19	0.2	0.8	78*
CCc1ccc(C(=O)CSc2n[nH]c(C)n2)cc1	.	.	35	0.1	0.6	89*
CCOC(=O)C1CCN(S(=O)(=O)c2c(C)[nH]c(=O)[nH]c2=O)CC1	.	.	-14	0.7	1.1	26
O=C(CN1C(=O)NC2(CCc3ccccc32)C1=O)c1ccc2c(c1)OCCO2 (centres undefined)	.	.	96*	0.4	0	58*
COc1ccc(C2(C(=O)NC(C)C)CCCC2)cc1OC	-8	9	13	0.8	0.9	16
CCCn1nc(C(=O)NCC(C)(C)N2CCOCC2)c2ccccc2c1=O	-1	3	-2	0.9	1	13
COc1ccc(NC2=NCC(=O)N2c2ccccc2)c(OC)c1	17	-12	52*	0.4	0.5	64*
Cc1ccc(C)c(CSc2nnc(-c3cccs3)n2Cc2ccco2)c1	-5	5	49	0.5	0.5	52*
Nc1c(S(=O)(=O)c2cccc(Cl)c2)c2nc3ccccc3nc2n1/N=C/c1ccc(O)c(O)c1	-2	4	8	1.1	0.9	-13
CCOc1ccc(OCCSc2nc3ccccc3[nH]2)cc1	-8	11	.	.	.	.
